Assay outcomes deposited in PubChem BioAssay by The Scripps Research Institute Molecular Screening Center.
Sampled rows, rich in hits. Any-hit rate of the full collection: about 1.9%.
OPRM1-OPRD1 inv – inverse agonists of human mu-delta opioid receptor heterodimerization; P35372+P41143; cell-based MOR-DOR heterodimer luminescence, inverse agonism; inhibition, % at 9.3 µM; actives 0.21% (n = 340,000); AID 504357; in the data active means inhibition above about 22%, passing the limit was not always enough;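 further: 0% = cells with DMSO and 100% = wells without cells with DMSO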
Target sequence (P35372 whole entry, looked up): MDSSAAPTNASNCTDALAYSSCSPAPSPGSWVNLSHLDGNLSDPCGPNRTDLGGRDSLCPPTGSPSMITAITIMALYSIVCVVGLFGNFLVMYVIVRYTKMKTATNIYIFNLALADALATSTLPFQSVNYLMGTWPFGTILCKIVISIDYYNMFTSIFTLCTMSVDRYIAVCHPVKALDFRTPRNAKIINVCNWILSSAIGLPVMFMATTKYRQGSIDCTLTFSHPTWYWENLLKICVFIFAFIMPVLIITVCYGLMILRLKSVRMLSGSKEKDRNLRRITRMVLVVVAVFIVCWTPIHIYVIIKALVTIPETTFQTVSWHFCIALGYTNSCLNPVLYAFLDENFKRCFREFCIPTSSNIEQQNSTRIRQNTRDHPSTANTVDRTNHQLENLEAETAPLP
Target sequence (P41143 whole entry, looked up): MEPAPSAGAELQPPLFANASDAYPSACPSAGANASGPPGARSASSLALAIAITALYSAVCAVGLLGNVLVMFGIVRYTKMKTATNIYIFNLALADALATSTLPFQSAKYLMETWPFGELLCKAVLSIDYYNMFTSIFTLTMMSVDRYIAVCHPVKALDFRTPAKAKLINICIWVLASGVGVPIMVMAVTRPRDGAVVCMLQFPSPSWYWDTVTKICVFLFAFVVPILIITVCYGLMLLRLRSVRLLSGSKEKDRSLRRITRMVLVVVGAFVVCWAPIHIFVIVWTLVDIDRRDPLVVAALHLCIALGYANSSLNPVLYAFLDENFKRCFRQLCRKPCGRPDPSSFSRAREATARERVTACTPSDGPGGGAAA
MsrA act – activates bovine MsrA enzyme. purified bovine MsrA, absorbance read-out. actives 0.3% (n = 360,000). activation, % at 10.6 µM. AID 602163; in the data active means activation above about 7.5%;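 further: 0% = vehicle and 100% = reference activator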
HTR5A inv ctr – inverse agonist of human HTR5A in OPRM1-OPRD1 counter-screen. P47898. HTR5A cell line, luminescence, inverse agonism. inhibition, % at 9.3 µM. actives 0.083% (n = 340,000). AID 504634; in the data active means inhibition mostly above about 23%, no sharp cut-off; inactive means mostly below about 18%;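 further: 0% = cells with DMSO and 100% = no-cell wells with DMSO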
MOR-DOR ag – OPRM1-OPRD1 heterodimerization agonism; activation, % at 9.3 µM; cells, luminescence; actives 0.3% (n = 340,000); AID 504326; P35372+P41143; in the data active means activation above about 18%;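 further: 0% = vehicle-treated cells and 100% = reference agonist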
HTR5A ag ctr – activates human HTR5A in OPRM1-OPRD1 agonist counter-screen; actives 0.61% (n = 340,000); P47898; activation, % at 9.3 µM; HTR5A agonist assay, luminescence, cell-based; in the data active means activation mostly above about 9.5%, no sharp cut-off; inactive means mostly below about 7.6%;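 further: 0% = cells with vehicle only and 100% = reference agonist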
MsrA inh – inhibits bovine methionine sulfoxide reductase A; inhibition, % at 15.5 µM; purified bovine MsrA, absorbance read-out; actives 0.75% (n = 360,000);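 further: 0% = vehicle wells with enzyme and 100% = reference inhibitor wells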
MsrA inh confirm – confirmation of bovine MsrA inhibitors; inhibition, % at 15.5 µM; AID 651822; actives 41% (n = 2,300); shares compounds with MsrA inh; purified bovine MsrA, absorbance read-out;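 further: coupled to thioredoxin reductase with NADPH and selenocystamine and DMSO as substrate; 0% = vehicle only and 100% = full effect of reference inhibitor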
Starred values were filed as active, the others as inactive; · = not tested or not shown. Unless noted, no stated cut-off is given here; in the data, active means inhibition above about 4.5%; inactive means the rest.

SMILES	OPRM1-OPRD1 inv	MsrA act	HTR5A inv ctr	MOR-DOR ag	HTR5A ag ctr	MsrA inh	MsrA inh confirm
O=C(COC(=O)CCCN1C(=O)c2cccc3cccc(c23)C1=O)Nc1ccc(Cl)cc1	-1	-5	23	0	2	4.8*	1
CCN(/N=C/C=C/c1ccccc1)c1cc(=O)n(C)c(=O)[nH]1	5	-8	10	-1	2	11*	11*
C=CCN1C(=O)/C(=c2\sc3nc(=O)c(Cc4ccccc4)nn3c2=O)c2ccccc21	·	-3	·	·	·	0	·
C[C@@H]1CN([C@H](C)CO)C(=O)CCCn2nncc2CO[C@H]1CN(C)C(=O)Nc1ccc2c(c1)OCCO2	·	·	·	·	·	1	·
CCCCCCCCN1C(=O)[C@@H](CC(=O)NCCCCc2ccccc2)C[C@@]2(C(=O)OC)C1=C[C@H](C(C)(C)C)O[C@@H]2C	·	·	·	·	·	0	·
Cc1ccc(N/N=C/c2c(C)c(C#N)c(=O)n(C)c2O)cc1C	-1	-3	-7	0	3	5.9*	6.6*
C(=N\Nc1ccccn1)/c1cccnc1	13	-1	8	-3	-2	5.6*	4
CC(C)c1nnc(NC(=O)CC(C)c2ccccc2)s1 (stereo not given)	-9	-3	20	2	1	1	·
Cc1cc(O)cc(=O)n1-c1cc(Cl)cc(Cl)c1	·	·	·	·	·	0	·
CCCCc1c(-c2ccccc2OC)ncn1Cc1ccc(Br)cc1	·	·	·	·	·	1	·
CC(/C=N/NC(=O)c1nnn(-c2nonc2N)c1CN(C)C)=C\c1ccco1	-9	-3	0	2	-2	6.2*	7.3*
C[C@H]1[C@H](c2ccccc2)Oc2cccc(NCCc3ccccc3)c2S(=O)(=O)N1Cc1cccc(F)c1	·	·	·	·	·	0	·
C[C@@H]1CN([C@@H](C)CO)C(=O)CCCn2cc(nn2)CO[C@H]1CN(C)C(=O)Nc1ccccc1	·	·	·	·	·	-1	·
O=C(CN1C(=O)S/C(=C/c2ccccn2)C1=O)N1CCOCC1	15	-6	-6	-3	2	5.3*	4.8*
Cc1cccc(C)c1NC(=O)C1C(c2ccccc2)=Nc2ccccc2N1C(=O)c1cnccn1 (stereo not given)	·	·	·	·	·	2	·
O=S(=O)(CS(=O)(=O)c1ccccc1Br)c1ccccc1Br	·	·	·	·	·	1	·
NC(Cc1ccc(O)cc1)C(=O)NN=Cc1ccccc1O (stereo not given)	·	·	·	·	·	1	·
COc1cc(Br)c(-c2sc(Nc3ccccc3)n[n+]2-c2ccc(F)cc2)cc1OC	14	0	6	-3	5	1	·
CN(C)c1ccc(/C=N/NC(=O)CCCCCNC(=O)c2ccccc2)cc1	4	-7	-4	-1	0	4.8*	3
CC(C)=CCN1C(=O)[C@]2(OCCC=C[C@H]2C)c2c(Br)cccc21	·	·	·	·	·	-2	·
COc1cc(/C=C/c2ccc3cccc([N+](=O)[O-])c3n2)ccc1OCC(=O)O	3	-5	-30	-1	0	5.8*	2
O=C1COc2cc(ccc2[N+](=O)[O-])Oc2ccc(cc2Cl)C(=O)CCCCO1	21	-6	-19	-4	-1	5.2*	5.1*
Nc1nonc1-c1nc2ccccc2n1CC(=O)N/N=C/c1ccc(-c2ccccc2C(=O)O)o1	·	-8	·	·	·	7.3*	6.9*
COc1cc(/C=N/n2c(C)nc3ccccc3c2=O)ccc1O	4	-3	23	-1	-6	5.4*	3
N#CC1=C(N)Oc2ccc3ccccc3c2C1c1cccnc1 (stereo not given)	10	-1	9	-2	-3	6.6*	3
SMILES	OPRM1-OPRD1 inv	MsrA act	HTR5A inv ctr	MOR-DOR ag	HTR5A ag ctr	MsrA inh	MsrA inh confirm
CSc1ccc(/C=C(/NC(=O)c2ccco2)C(=O)N2CCOCC2)cc1	19	0	-8	-4	3	5.0*	1
CCn1c(CNC(=O)c2ccccc2Br)nnc1SCC(=O)NC1=NCCS1	9	-2	9	-2	3	6.5*	1
CCOC(=O)CSc1ncnc2c1nnn2-c1ccc(F)cc1	6	-3	4	-1	-1	0	·
CCN(CC(=O)NCc1ccc(F)cc1)C(=O)c1ccc(Cl)cc1	13	-1	6	-3	-2	1	·
CN1/C(=C/C(=O)C2CCC2)Sc2ccccc21	4	-4	5	-1	-1	8.3*	5.9*
Cc1cc(OC(C)C)c2c(-c3ccccc3)cc(=O)oc2c1	-18	-6	-6	4	2	26*	22*
COc1cc(/C=N/NC(=O)c2cc(C3CC3)[nH]n2)ccc1O	14	-6	-12	-3	-1	5.2*	3
Cc1cc2c(nc1C)CCCN2Cc1ccccc1C(F)(F)F	·	·	·	·	·	0	·
O=C(NC1CCCCC1)C(c1ccncc1)n1c(=O)c(-c2cc3ccccc3[nH]2)nc2ccccc21 (stereo not given)	·	·	·	·	·	1	·
COC(=O)C1=C(C)NC2=C(C(=O)CCC2)C1c1cn(Cc2ccc(Cl)cc2Cl)nc1-c1ccccc1 (stereo not given)	12	-2	-19	-2	4	4	·
CCOC(=O)C1=C(C)N(C)C(=S)NC1c1ccccc1Cl (stereo not given)	12	-4	6	-2	-2	2	·
CN(C)c1ccc(/C=N/NC(=O)Cn2nnc3ccccc32)cc1	4	-6	-17	-1	0	5.1*	4.7*
N#Cc1cccc(C(=O)C(=O)N2CCN(C(=O)OCc3ccccc3)CC2)c1	·	·	·	·	·	-1	·
COc1ccc(C(=O)NCC(=O)N/N=C/C(C)=C/c2ccco2)cc1OC	-4	-13	6	1	-2	6.6*	4
CC(=O)COc1ccc2c(-c3ccccc3)cc(=O)oc2c1C	4	-11	4	-1	-1	19*	22*
Nc1nc2c(-c3ccc([N+](=O)[O-])cc3)nnn2c2ccccc12	·	·	·	·	·	-1	·
COc1ccc2nc(Nc3nc4cc5c(cc4s3)OCO5)sc2c1	-15	-7	6	3	0	4.8*	3
CCOC(=O)CNC(=O)N(C)[C@H]1C[C@H]2c3[nH]c4c(-c5ccccc5)cccc4c3CCN2C(=O)[C@H]1[C@H](C)O	·	·	·	·	·	-1	·
CC(=O)Nc1cccc(NC(=O)Nc2cccc3ccccc23)c1	23	-5	-10	-4	3	0	·
CN(C)c1ccc(/C=C(\NC(=O)c2ccccc2)C(=O)N/N=C/c2ccc(C(=O)O)cc2)cc1	12	-4	7	-2	-3	5.7*	5.4*
COc1ccccc1/C=C/C=N/NC(=O)Cc1cccs1	-6	1	9	1	-3	5.0*	4
O=C(N/N=C/c1cn(-c2ccccc2)nc1-c1ccc2c(c1)OCCO2)c1ccncc1	-56	0	-7	11	3	5.0*	1
S=C1NC2(CCCCCC2)NN1c1ccccc1	·	·	·	·	·	0	·
O=C(O)CC1S/C(=N\N=C/c2ccccc2)N(c2ccc(O)cc2)C1=O (stereo not given)	8	-3	7	-1	10	0	·
COC(=O)[C@]12C[C@H](CC(=O)N3CCOCC3)C(=O)N(Cc3ccccc3)C1=C[C@H](C1CCCC1)O[C@@H]2C	·	·	·	·	·	0	·
